Data reported in PubChem BioAssay (NCI).
Compounds without any hit were thinned out: in the full panel of roughly 79,000, 15% have a hit. Cut-off read from the data, not from the text of the source: active = growth inhibition above about 70%; inactive = the rest.

Columns and labels:
[1] = NCI Yeast Anticancer Drug Screen. Data for the rad50 strain (AID 155);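 note: 0% = growth of vehicle-only cultures of the same strain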; details: S. cerevisiae rad50 strain growth inhibition; at 50.0 µM; stronger effect = higher value
Summary of the method: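 Growth of the mutant yeast was measured after compound exposure and referenced to vehicle-treated cultures.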

[2] = NCI Yeast Anticancer Drug Screen. Data for the mec2-1 strain (AID 157); details: S. cerevisiae mec2-1 strain, at 50.0 µM, stronger effect = higher value
Summary of the method: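 Strain: mec2-1 (DNA repair/cell cycle alteration). Compound exposure, then growth measured; inhibition expressed relative to vehicle.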

[3] = NCI Yeast Anticancer Drug Screen. Data for the sgs1 mgt1 strain (AID 161);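 note: 0% = growth of cultures given vehicle only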; details: S. cerevisiae sgs1 mgt1 strain, at 50.0 µM, stronger effect = higher value
Summary of the method: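 Mutant yeast exposed to compound; growth scored against vehicle-only wells.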

[4] = NCI Yeast Anticancer Drug Screen. Data for the cln2 rad14 strain (AID 165);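 note: 0% = growth equal to vehicle treated cultures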; details: S. cerevisiae cln2 rad14 strain, at 50.0 µM, stronger effect = higher value
Summary of the method: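 Compounds are applied to the cln2 rad14 yeast strain, and growth is then compared with that of vehicle-treated cultures to give inhibition.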

[5] = NCI Yeast Anticancer Drug Screen. Data for the bub3 strain (AID 167); details: S. cerevisiae bub3 mutant strain, at 50.0 µM, stronger effect = higher value
Summary of the method: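 Whole-cell yeast assay. The mutant strain was incubated with compounds, and growth inhibition was determined by comparison with vehicle-treated cells.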

[6] = NCI Yeast Anticancer Drug Screen. Data for the mlh1 rad18 strain (AID 175); details: S. cerevisiae mlh1 rad18 strain growth inhibition; at 50.0 µM; stronger effect = higher value
Summary of the method: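 Read-out is yeast growth inhibition, calculated against vehicle-only controls. The compound was applied to a strain engineered with DNA damage repair alterations.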

Measured: growth inhibition

O=c1onc2c3ccccc3ncn12
inactive: [1] 15.2% | [2] 7.6% | [3] -21.2% | [4] -11.4% | [5] -8.6% | [6] 0.65%

CC1(CCOCc2ccccc2)NC(=O)N(CCC#N)C1=O (stereo unspecified)
inactive: [1] 6.9% | [2] -9.65% | [3] -4.6% | [4] -10.2% | [5] 2.55% | [6] 12.6%

COC(=O)c1cc(=O)[nH]c(=O)[nH]1
inactive: [1] -10.6% | [2] -12.8% | [3] -15.8% | [4] 9.45% | [5] -13.5% | [6] -15.9%

CCOC(C)=N
inactive: [1] 3.1% | [2] -29.4% | [3] 7.3% | [4] -6.85% | [5] -9.7% | [6] 3.35%

Cn1c(COc2ccc(/C=N\N3CCN(/N=C\c4ccc(OCc5c[n+]6ccccc6n5C)cc4)CC3)cc2)c[n+]2ccccc12
inactive: [1] -15.8% | [2] 11.8% | [3] 29.6% | [4] 25.7% | [5] -5.95% | [6] 44%

ClCC1CCN(Cc2ccccc2)CC1
inactive: [1] -4.5% | [2] 13.9% | [3] 6.7% | [4] -17.4% | [5] -10.5% | [6] 6.9%

Cn1c2ccccc2c2nc3ccccc3c(Cl)c21
inactive: [1] -43.5% | [2] -12.8% | [3] -49.9% | [4] -12.9% | [5] -39.9% | [6] -31.9%

CCOC(=O)Nc1ccc([N+](=O)[O-])cc1[N+](=O)[O-]
inactive: [1] 15.9% | [2] -0.45% | [3] 16.2% | [4] 14.8% | [5] 8.6% | [6] 13.2%

O=COCCCc1ccccc1
inactive: [1] 15.8% | [2] -1.85% | [3] 11.8% | [4] -5.2% | [5] 3.15% | [6] -23.7%

O=C(CCCN1CCC(Nc2ccccc2)(c2nnnn2C2CCCCC2)CC1)c1ccc(F)cc1
inactive: [1] -7.05% | [2] -16.2% | [3] 0.3% | [4] 11.1% | [5] 1.25% | [6] 7.15%

COc1cc(C(O)C(CO)Oc2c(OC)cc(C3OCC4C(c5cc(OC)c(O)c(OC)c5)OCC34)cc2OC)ccc1O (stereo unspecified)
inactive: [1] 20.1% | [2] 1.4% | [3] -2.05% | [4] 10% | [5] -6.7% | [6] 15.2%

Cn1nc2ccccc2cc1=O
inactive: [1] 20.7% | [2] 2.65% | [3] -2.1% | [4] 14.2% | [5] 10.8% | [6] 14.9%

CNC(=O)OCc1c(COC(=O)NC)c(-c2ccc(SC)cc2)n(C)c1C
inactive: [1] 24.9% | [2] 8.4% | [3] 47.4% | [4] 0.1% | [5] 2.6% | [6] 49.7%

COc1cccc(Oc2ccc(C)cc2)c1
inactive: [1] 17.2% | [2] -12.8% | [3] -18.6% | [4] -19.1% | [5] 8.95% | [6] -21.9%

NCCSCCC(=O)O
inactive: [1] -0.25% | [2] -12.1% | [3] -36.9% | [4] 7.3% | [5] -28.4% | [6] -22.6%

OCCCN=C1CCCCC1
inactive: [1] -3.4% | [2] -10.3% | [3] -35.5% | [4] -54.4% | [5] -11% | [6] -13.3%

Cc1nc2c(N)cc(Cl)cc2[nH]1
inactive: [1] 13.2% | [2] 13.3% | [3] 19.6% | [4] 8.25% | [5] -7.3% | [6] 7.75%

CC(C)CCc1ccc2ccc3cccc4ccc1c2c34
inactive: [1] -17.6% | [2] 3.55% | [3] -1.15% | [4] -26.3% | [5] -0.85% | [6] -8.1%

Cc1n[n+](Cc2ccccc2)c2sc(N)nn12
inactive: [1] 2.85% | [2] 6.25% | [3] -41.6% | [4] 20% | [5] 26.9% | [6] -26.1%

N#CC1CCCC/C1=N/NC(N)=O (stereo unspecified)
inactive: [1] -11.9% | [2] -6.65% | [3] -13.6% | [4] -6.05% | [5] -6.65% | [6] -6%

CC(=O)NC(Cc1ccc(F)cc1)C(=O)O (stereo unspecified)
inactive: [1] -1.75% | [2] -7.85% | [3] -18.1% | [4] -19.7% | [5] -27.6% | [6] -17.9%
